What was measured:
Type in all cases: functional
[1] = target: Solute carrier family 2, facilitated glucose transporter member 1 (Homo sapiens) (UniProt P11166); assay: ST_JUDE_LEISH: Cytotoxicity at 2uM final concentration against transgenic Leishmania Mexicana promastigotes LmGLUT1 that are glucose transport deficient and complemented with the human glucose transporter GLUT1. Activity is measured by DNA content using SYBR green in vitro
[2] = target: Hexose transporter 1 (Plasmodium falciparum) (UniProt O97467); assay: ST_JUDE_LEISH: Cytotoxicity at 2uM final concentration against transgenic Leishmania Mexicana promastigotes LmPfHT that are glucose transport deficient and complemented with the Plasmodium falciparum hexose transporter. Activity is measured by DNA content using SYBR green in vitro
[3] = target: Glucose transporter (Leishmania mexicana) (UniProt O61059); assay: ST_JUDE_LEISH: Cytotoxicity at 2uM final concentration against transgenic Leishmania Mexicana promastigotes LmGT2 that are glucose transport deficient and complemented with the L. Mexicana glucose transporter 2. Activity is measured by DNA content using SYBR green in vitro

Solute carrier family 2, facilitated glucose transporter member 1 (Homo sapiens), sequence (P11166 whole entry): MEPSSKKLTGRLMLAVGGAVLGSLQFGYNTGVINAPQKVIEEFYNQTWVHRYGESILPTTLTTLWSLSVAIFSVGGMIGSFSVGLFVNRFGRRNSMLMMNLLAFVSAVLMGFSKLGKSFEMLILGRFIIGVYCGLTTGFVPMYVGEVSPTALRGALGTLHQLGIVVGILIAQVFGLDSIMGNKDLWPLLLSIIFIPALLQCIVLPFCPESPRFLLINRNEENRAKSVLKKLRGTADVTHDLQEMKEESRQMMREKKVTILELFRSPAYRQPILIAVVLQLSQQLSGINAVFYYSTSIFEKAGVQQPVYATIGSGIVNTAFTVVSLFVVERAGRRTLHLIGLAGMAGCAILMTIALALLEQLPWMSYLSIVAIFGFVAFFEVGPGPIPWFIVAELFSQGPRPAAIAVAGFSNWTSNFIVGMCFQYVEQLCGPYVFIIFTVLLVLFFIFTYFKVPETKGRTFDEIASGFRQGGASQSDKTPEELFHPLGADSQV

Row | SMILES | inhibition [1] | inhibition [2] | inhibition [3]
1 | Cn1nc(-c2cccc(CNC3CCc4ccccc43)c2)c2cnc(NCCCN3CCCC3)nc21 (stereo not drawn) | 29.9% | 32.6% | 25.9%
2 | CCCCCN1CCC(CNS(=O)(=O)c2ccc(C(=O)Nc3cccc(C(F)(F)F)c3)cc2)CC1 | 0.47% | 0.02% | -0.33%
3 | CN(C)c1ccc(NC2=NC(N)=NC(C)(C)N2)cc1 | 0.38% | 1.5% | 0.7%
4 | COc1cccc(CN2CCC(N3CCc4cc(NC(=O)c5cc(C)on5)ccc43)C2)c1OC (stereo not drawn) | 1.63% | 5.08% | 4.28%
5 | O=C(/C=C/c1cccc(C(F)(F)F)c1)NCCCCCN1CCC(c2c[nH]c3ccccc23)CC1 | 4.06% | 3.58% | 1.4%
6 | CC(C)CNCc1cccc(-c2cccc(CN(CCCN3CCN(C)CC3)C(=O)/C=C/c3ccccc3)c2)c1 | -1.06% | -1.23% | -4.91%
7 | CCCNc1nc(Nc2ccccc2C)nc2ccccc12 | 38.1% | 33.5% | 13.8%
8 | CC(=O)Nc1ccc(OCCCCN(Cc2ccccc2C(F)(F)F)c2ccc(C(F)(F)F)c(C#N)c2)c(Cl)c1 | 0.27% | 3.28% | 0.64%
9 | Fc1ccccc1C=NNc1ccnc2cc(Cl)ccc12 | 5.84% | 7.17% | 6.07%
10 | O=C(Nc1cccc(-c2nn3ccccc3c2-c2ccnc(Nc3cccc(F)c3)n2)c1)c1c(F)ccc(F)c1F | 6.01% | 9.13% | 5.56%
11 | Nc1ncc(-c2ccc(F)cc2)cc1-c1nc2ccc(Cl)cc2[nH]1 | 4.48% | 5.54% | 2.11%
